Experimental data from PubChem BioAssay AID485344 (National Center for Advancing Translational Sciences (NCATS), 2010).
The whole screen tested about 340,000 compounds, of which about 6,900 (2%) were called active. Rule as the data show it: active = inhibition above about 30%; inactive = below that, where a call was filed. The list comes from a sample in which actives are over-represented; it also holds similar structures and randomly drawn compounds.

Target: D(2) dopamine receptor (Homo sapiens) (UniProt P14416)
Sequence (P14416 whole entry, looked up): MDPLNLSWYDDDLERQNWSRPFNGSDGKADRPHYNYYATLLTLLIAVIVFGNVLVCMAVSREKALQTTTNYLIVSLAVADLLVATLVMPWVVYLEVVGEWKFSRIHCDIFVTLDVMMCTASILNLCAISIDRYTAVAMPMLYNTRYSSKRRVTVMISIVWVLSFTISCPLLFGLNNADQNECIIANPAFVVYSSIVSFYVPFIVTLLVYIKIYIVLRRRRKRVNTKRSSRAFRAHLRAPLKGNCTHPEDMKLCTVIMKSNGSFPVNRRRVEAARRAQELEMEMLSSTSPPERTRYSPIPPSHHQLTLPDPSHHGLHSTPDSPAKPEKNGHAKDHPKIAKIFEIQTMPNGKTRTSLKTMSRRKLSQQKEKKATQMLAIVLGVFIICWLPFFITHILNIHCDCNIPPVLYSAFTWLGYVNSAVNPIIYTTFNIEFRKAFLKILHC
Assay: HTS Assay for Allosteric Antagonists of the Human D2 Dopamine Receptor: Primary Screen for Antagonists; also: 0% is about no effect
Settings: HEK293 TREx D2 cells, calcium flux, dopamine EC80; at 10 µM; hits give high values
Excerpt: NIH Chemical Genomics Center [NCGC] NIH Molecular Libraries Probe Centers Network [MLPCN] MLPCN Grant: NS064831-01 Assay Submitter (PI): David Sibley Dopamine receptors (DARs) are involved in the etiology and/or therapy of a number of neuropsychiatric and endocrine disorders. For instance, all receptor-based antiparkinsonian drugs work via stimulating the D2 DAR subtype whereas all FDA-approved antipsychotic agents are antagonists of this receptor. […] There are three different types of allosteric modulators that we are seeking, two of which will stimulate or augment receptor signaling, allosteric agonists and potentiators, while the third, allosteric antagonists, will attenuate receptor signaling. The present primary screening assay measures compound antagonism after an EC80 addition of dopamine by tracking calcium flux in a […], inducible Hek293 Trex D2 cell line.
Freshly passaged cells are plated in 1536 well black, clear bottom plates at a density of 4000 cells/well in 3 ul of complete media containing 1x tetracycline inducer. After an overnight incubation at 30 C in 5% CO2, cells are loaded with 2 ul of the no wash Calcium Assay Kit (ABD Bioquest) and incubated at room temperature for 30 to 90 minutes. Agonist read: A 10 cycle (1 second/cycle) baseline measurement is taken and then the FDSS online 1536 pintool delivers 23 nl of compound library (as well as dopamine controls) to the plate. The plate is measured for kinetically at 1 cycle/sec for 180 seconds. Following the 180 second read, 1 ul of an EC80 (negative modulation assay) is delivered by an onboard pipette head. Measurements are taken kinetically for an additional 180 seconds.

inhibition, inactive:
COc1ccccc1NS(=O)(=O)c1ccc(C)c(C(=O)NCC(c2ccco2)N(C)C)c1 (stereo unspecified) 7.48%, CC(C)Cn1c(N2CCN(C(=O)/C=C/c3ccccc3)CC2)nc2ccccc21 -10.5%, Cc1cc(=O)oc2c3c(cc(OCC(=O)N[C@H](C(=O)O)c4ccccc4)c12)OC(C)(C)CC3 3.15%, CC(=O)N1CCc2c(sc(NC(=O)CCS(=O)(=O)c3ccc(C)cc3)c2C(N)=O)C1 -1.82%, OCCC1CN(Cc2cnc(-c3ccccc3)s2)CCN1CCc1ccccc1 (stereo unspecified) -6.7%, CC(=O)Nc1ccc(S(=O)(=O)N2CCn3cccc3C2C)cc1 (stereo unspecified) 2.61%, CC1CN(C2CCN(C(=O)COc3ccccc3)CC2)CC(C)O1 (stereo unspecified) -12.1%, Cc1ccc(NC(=O)CCC(=O)N2CCC(c3ccccc3)=N2)cc1S(=O)(=O)N1CCCCC1 -6.66%, CC1CN(CC(=O)NC(C)c2ccccc2)CC(C)O1 (stereo unspecified) 5.75%, CCNc1c(NS(=O)(=O)c2ccc(C3CCCCC3)cc2)c(=O)oc2ccccc12 16.7%, O=S(=O)(c1ccccc1)N1CCC(c2ccccc2)CC1 0.0462%, O=CN1CCN(C(=O)c2ccc(Br)o2)CC1 -1.93%, CCN(CC)c1ccc(NC(=O)CN2CCN(c3ccccn3)CC2)cc1 5.78%, N/C(=N\OC(=O)N1c2ccccc2Sc2ccccc21)c1ccc(Br)cc1 -13.7%, CCOC(=O)COc1ccc([N+](=O)[O-])cc1 5.2%, O=C(Cn1nnc(-c2ccccc2)n1)NC(=O)NC1CCCC1 -8.79%, NC(=O)c1ccc(NC(=O)COC(=O)c2ccc([N+](=O)[O-])cc2)cc1 -23.5%, CCOc1ccc(NC(=O)CN(C)C(=O)CCSc2ccc(F)cc2)cc1OCC -8.24%, Cc1oc(-c2ccccc2F)nc1CS(=O)CC(=O)NCCN1CCCCC1C (stereo unspecified) -10.8%, Cc1c(C)c2ccc(OCC(=O)N3CCC(C(=O)O)CC3)c(C)c2oc1=O 2.01%, Cc1ccc2oc(=O)c3cnn(CC(=O)N4CCCCCC4)c3c2c1 -0.561%

inhibition, active:
CCCCCCSc1nsc(N)n1 51.1%, CCOC(=O)c1cc2sccc2n1Cc1ccc(C#N)cc1 31.1%, COc1ccc(Cc2nnc(NC(=O)c3cc(OC)c(OC)c(OC)c3)s2)cc1OC 34.9%, CCOC(=O)C1CCCN(CCSc2ccc(C)cc2)C1 (stereo unspecified) 43.5%, CCCCN(CC(=O)NC(C)(C)C)C(=O)C(=O)Nc1ccc2c(c1)OCCO2 64.1%
